Source: PubChem BioAssay (NCATS)
Results filed as inconclusive are left out. Entries that show only a call come without a potency. Active and inactive are the calls of the source. Unless noted, calls come from the whole dose curve.

Tests used:
[1] = qHTS for Inhibitors of the Functional Ribonucleoprotein Complex (vRNP) of Lassa (LASV) Arenavirus: LASV Primary Screen - GLuc reporter signal (AID 1347082; calls by dose curve; tested in HEK293 reporter line; note: nearly all actives have a fitted effect of over 60% in size; note: potency is the fitted concentration of half-maximal effect)
[2] = qHTS for Inhibitors of the Functional Ribonucleoprotein Complex (vRNP) of Lassa (LASV) Arenavirus: Viability assay - alamar blue signal for LASV Primary Screen (AID 1347083; calls by dose curve; tested in HEK293 reporter line; note: nearly all actives have a fitted effect of over 80% in size; note: potency is the fitted concentration of half-maximal effect)
[3] = qHTS for Inhibitors of the Functional Ribonucleoprotein Complex (vRNP) of Lymphocytic Choriomeningitis Arenaviruses (LCMV): Viability assay - alamar blue signal for LCMV Primary Screen (AID 1347085; calls by dose curve; tested in HEK293 reporter line; note: nearly all actives have a fitted effect of over 80% in size; note: potency is the fitted concentration of half-maximal effect)
[4] = biological target: Nucleoprotein (Lymphocytic choriomeningitis virus (strain Armstrong)) (UniProt P09992); test: qHTS for Inhibitors of the Functional Ribonucleoprotein Complex (vRNP) of Lymphocytic Choriomeningitis Arenaviruses (LCMV): LCMV Primary Screen - GLuc reporter signal (AID 1347086); note: series mostly up to about 57 µM; nearly all actives have a fitted effect of over 70% in size
Chain of Nucleoprotein (Lymphocytic choriomeningitis virus (strain Armstrong)) (P09992 whole entry, looked up): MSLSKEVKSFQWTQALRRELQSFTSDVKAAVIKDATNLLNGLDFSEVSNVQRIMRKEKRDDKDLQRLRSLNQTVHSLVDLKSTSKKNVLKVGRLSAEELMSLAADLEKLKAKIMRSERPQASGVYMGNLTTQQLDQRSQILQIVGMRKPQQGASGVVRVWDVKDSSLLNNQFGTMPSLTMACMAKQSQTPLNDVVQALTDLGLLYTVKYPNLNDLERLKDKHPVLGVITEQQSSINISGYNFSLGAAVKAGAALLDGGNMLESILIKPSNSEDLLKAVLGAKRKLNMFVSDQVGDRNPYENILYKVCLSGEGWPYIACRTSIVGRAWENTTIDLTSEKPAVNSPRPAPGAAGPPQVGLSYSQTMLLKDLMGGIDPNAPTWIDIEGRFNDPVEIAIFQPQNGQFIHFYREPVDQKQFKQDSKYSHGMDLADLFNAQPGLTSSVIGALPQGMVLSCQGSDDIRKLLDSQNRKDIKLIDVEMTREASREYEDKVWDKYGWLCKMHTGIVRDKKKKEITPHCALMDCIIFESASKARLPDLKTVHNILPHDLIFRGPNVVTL

Structure (SMILES) | Potency [1] | Potency [2] | Potency [3] | Potency [4]
O=c1ccn([C@@H]2O[C@H](COP(=O)(O)O)[C@@H](O)[C@H]2O)c(=O)[nH]1 | inactive | inactive |  | 
CCCCCCC[C@@H](C/C=C/CCC(=O)N(C)C/C(=C/Cl)C/C(=C\C(=O)N1C[C@H](O)CC1=O)OC)OC | inactive | inactive | inactive | 
COc1cc2nc(-c3cc(F)ccc3O)nc(N[C@@H]3CNC[C@@H]3C(C)(C)O)c2cc1OC | 1370 nM (active) | 1090 nM (active) | 8630 nM (active) | 
CC(=O)O[C@@]12CO[C@@H]1C[C@H](OC1OCC(O)C(O)C1O)[C@@]1(C)C(=O)[C@H](O)C3=C(C)[C@@H](OC(=O)[C@H](O)[C@@H](NC(=O)c4ccccc4)c4ccccc4)C[C@@](O)([C@@H](OC(=O)c4ccccc4)C12)C3(C)C (some centres undefined) | inactive | 20000 nM (active) |  | 
CC(C)(O)CC(=O)NCCn1ccc2ncnc(Nc3ccc(Oc4cccc(C(F)(F)F)c4)c(Cl)c3)c21 | inactive | inactive | 769 nM (active) | 
O=C1NC(=O)C(=Cc2ccc3nccc(-c4ccncc4)c3c2)S1 | 432 nM (active) | 109 nM (active) | 273 nM (active) | 
O=C(O)C[C@H](O)C[C@H](O)C=Cc1c(C2CC2)nc2ccccc2c1-c1ccc(F)cc1 | inactive | 24300 nM (active) |  | 
O=C(O)Cc1ccc(O)cc1 | inactive | inactive | inactive | inactive
Nc1ncnc2c1ncn2[C@@H]1O[C@H](COP(=O)(O)OP(=O)(O)OC[C@H]2OC(O)[C@H](O)[C@@H]2O)[C@@H](O)[C@H]1O (some centres undefined) | inactive | inactive | inactive | inactive
C=CC(C)(C)c1c2occc2c(O)c2ccc(=O)oc12 | inactive | inactive |  | 
CC(C)n1nc(-c2ccc3oc(N)nc3c2)c2c(N)ncnc21 | 2.4 nM (active) | 1.9 nM (active) | 3.1 nM (active) | 
C=C(C)C(Cc1c(OC)ccc(C(=O)/C=C/c2ccc(O)cc2)c1O)OO (centres undefined) | inactive | inactive | inactive | 
CCS(=O)(=O)c1cccc(-c2cc(C(=O)NC3CCN(C)CC3)c(C)c3[nH]c4ncc(C)cc4c23)c1 | 12200 nM (active) | 6850 nM (active) | 6110 nM (active) | 
COc1ccc([C@@H]2CC(=O)c3c(O)cc(O[C@@H]4O[C@H](CO)[C@@H](O)[C@H](O)[C@H]4OC4O[C@@H](C)[C@H](O)[C@@H](O)[C@H]4O)cc3O2)cc1O (some centres undefined) | inactive | inactive |  | 
COC(=O)C1C2CC3c4[nH]c5cc(OC)ccc5c4CCN3CC2CC(O)C1OC (centres undefined) | inactive | inactive |  | 
CCCCCCC1CCC(=O)O1 (centres undefined) | inactive | inactive | inactive | 
Cc1cnn(C)c1C(=O)Nc1cc(Nc2ccc3c(C=Cc4ccccn4)n[nH]c3c2)ccc1F | 21700 nM (active) | 19300 nM (active) |  | 

Structure (SMILES) | Potency [1] | Potency [2] | Potency [3] | Potency [4]
CCC(=C(CC)c1ccc(O)cc1)c1ccc(O)cc1 | inactive | 15.3 nM (active) | 13.7 nM (active) | 
CC[C@H]1OC(=O)[C@H](C)C(=O)[C@H](C)[C@@H](O[C@H]2O[C@H](C)C[C@H](N(C)C)[C@@H]2O)[C@](C)(OC)C[C@@H](C)C(=O)[C@H](C)[C@H]2N(CCCCn3cnc(-c4cccnc4)c3)C(=O)O[C@]12C | inactive | inactive | inactive | 
Nc1nc(N)c2[nH]cnc2n1 | inactive | inactive | inactive | inactive
CC(=O)[C@]1(O)Cc2c(O)c3c(c(O)c2[C@@H](O[C@H]2C[C@H](N)[C@@H](O)[C@H](C)O2)C1)C(=O)c1ccccc1C3=O | 10900 nM (active) | 769 nM (active) | 611 nM (active) | 
O=C(C=Cc1ccc(O)cc1)c1ccc(O)cc1O | inactive | inactive | inactive | 
COc1cccc(-c2ccc(NC(=O)C3=C(C(=O)O)CCC3)c(F)c2)c1 | inactive | inactive | inactive | 
CN(C)S(=O)(=O)c1ccc2c(c1)C(=Cc1cc3c([nH]1)CCCC3)C(=O)N2 | inactive | 10900 nM (active) | 2730 nM (active) | 
Cc1cc(Nc2ncc3c(n2)N(C)C(=O)N(c2cc(NC(=O)c4cccc(C(F)(F)F)c4)ccc2C)C3)n(C)n1 | 3850 nM (active) | 611 nM (active) | 1530 nM (active) | 
C[C@H]([C@@H](O)[C@@H](O)[C@@H](C)C(C)(C)C)[C@H]1CC[C@H]2C3CC[C@H]4C[C@H](OS(=O)(=O)O)[C@@H](OS(=O)(=O)O)C[C@]4(C)[C@H]3CC[C@]12C (some centres undefined) | inactive | inactive |  | 
Nc1ccn([C@@H]2O[C@H](CO)[C@H](O)C2(F)F)c(=O)n1 | inactive | 968 nM (active) | 968 nM (active) | 
CN(C(Cc1ccc(OS(=O)(=O)c2cccc3cnccc23)cc1)C(=O)N1CCN(c2ccccc2)CC1)S(=O)(=O)c1cccc2cnccc12 (centres undefined) | 13700 nM (active) | 21700 nM (active) |  | 
COc1cc(OC)c2c(=O)cc(-c3ccccc3)oc2c1 | inactive | inactive | inactive | 
CC(=O)O[C@@H]1CC[C@@]2(C)[C@H](C1)[C@H](OC(C)=O)C[C@@H]1[C@@H]2C[C@H]2[C@@H]3CN4C[C@H](C)CC[C@H]4[C@H](C)[C@H]3CC[C@@]12O | inactive | inactive |  | 
O=C(O)[C@H]1NC[C@H]2C[C@H]21 | inactive | inactive | inactive | inactive
COc1cc(CCc2ccccc2)c(C(=O)O)c(O)c1C/C=C(/C)CCC=C(C)C | inactive | inactive | inactive | inactive
CCC(=C(c1ccc(O)cc1)c1ccc(OCCNC)cc1)c1ccccc1 | 3430 nM (active) | 3430 nM (active) | 13700 nM (active) | 
